Where “and” joins values, the source holds several entries; their conditions need not be identical. Equal values may be shown once. Inconclusive results are not listed. Calls of active or inactive are those of the source.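 The calls were made as follows, unless noted: active = mean z-score across replicates of 1.96 or higher in either the MELAS or the Rieske mutant cell line; inactive = the rest.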 Peptide text beside a SMILES is read from it.
How the values were obtained:
[1] = viability loss in pontine glioma line – cell-based, SU-DIPG-XXV, MIPE5.0, CellTiter-Glo, qHTS, dose response (AID 1347065; cut-off not given, nearly all actives have AC50 up to about 26 µM;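 also: cells exposed to compound for 48 hours before ATP readout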); conditions: CellTiter-Glo ATP luminescence
[2] = JHH-DIPG-1 glioma cell viability, MIPE5.0 library, CellTiter-Glo luminescence, qHTS (AID 1347067; cut-off not given, nearly all actives have AC50 up to about 26 µM;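 also: cells exposed to compound for 48 hours before readout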); conditions: JHH-DIPG-1 glioma viability, CellTiter-Glo ATP luminescence
[3] = growth inhibition of DIPG cells – cell-based, MIPE5.0 library, qHTS (AID 1347068; cut-off not given, nearly all actives have IC50 up to about 30 µM); conditions: SU-DIPG-XXV viability
[4] = viability loss with induced miR-34 in A549 – imaging, A549 dox-inducible miR-34, nuclei and caspase counts, primary screen (AID 1347080;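 active = compounds whose cell count with miR-34 switched on is under 0.7 times the count with it off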); conditions: A549 miR-34 inducible, Hoechst nuclei count, 48 h
[5] = MELAS cybrid and Rieske KO viability enhancers – cell-based, MELAS cybrids, Rieske KO mouse fibroblasts, CellTiter-Glo, primary screen (AID 1508586); conditions: low glucose;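 also: z relative to plate mean and SD of compound and empty wells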
[6] = growth inhibition of DIPG cells – cell-based, MIPE4.0 library, CellTiter-Glo luminescence, qHTS (AID 1347066; cut-off not given, nearly all actives have AC50 up to about 30 µM;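 also: cells exposed to compound for 48 hours before readout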); conditions: SU-DIPG-VI viability, CellTiter-Glo ATP luminescence
[7] = blockers of cellular phospholipid synthesis – cell-based, LOPAC library, screen 4, primary screen (AID 1347384; call rule not given here); conditions: animal cells, phospholipid biosynthesis inhibition screen; at 10 µM
[8] = stronger effect = lower value, cell number ratio, induced over uninduced
[9] = measured here: relative caspase fold change +Dox/-Dox
[10] = measured here: total cells with miR-34 induction, stronger effect = lower value
[11] = measured here: total cells without miR-34 induction
[12] = MELAS cybrid survival, CellTiter-Glo 48 h, stronger effect = higher value
[13] = Rieske KO mouse fibroblast survival, CellTiter-Glo 72 h

| SMILES | AC50 [1] | AC50 [2] | outcome [3] | fold change [4, 8] | fold change [4, 9] | cell count [4, 10] | cell count [4, 11] | z-score [5, 12] | z-score [5, 13] | outcome [6] | outcome [2] | outcome [7] |
| --- | --- | --- | --- | --- | --- | --- | --- | --- | --- | --- | --- | --- |
| CN(Cc1cc(Br)cc(Br)c1N)C1CCCCC1 | 16.6 µM (active) | 26.3 µM (active) | inactive | 0.928 (inactive) and 0.903 (inactive) and 0.881 (inactive) | 0.942 and 3.08 and 1.05 | 8160 and 11000 and 9390 | 8790 and 12200 and 10700 | -0.2 (inactive) and -0.238 (inactive) and -0.0697 (inactive) | 0.932 and -0.166 and 0.184 |  |  |  |
| CN1CCC(=C2c3ccccc3C=Cc3ccccc32)CC1 |  |  | inactive |  |  |  |  | -0.307 (inactive) and -0.043 (inactive) and -1.41 (inactive) | -0.028 and 0.523 and -1.01 | inactive | inactive | inactive |
| COC(=O)[C@H](Cc1ccccc1)NC(=O)[C@@H](N)CC(=O)O (H-Asp-Phe-OMe) |  |  |  | 0.869 (inactive) | 2.93 | 11000 | 12600 |  |  | inactive | inactive |  |
| CC(=O)Nc1ccc(O)cc1 |  |  | inactive | 0.829 (inactive) and 0.996 (inactive) and 0.866 (inactive) | 0.925 and 0.621 and 1.43 | 8180 and 9760 and 10200 | 9870 and 9800 and 11800 | 0.35 (inactive) | -0.0609 | inactive |  |  |
| C[C@](N)(Cc1ccc(O)c(O)c1)C(=O)O |  |  | inactive |  |  |  |  | -1.52 (inactive) and -0.0357 (inactive) | -0.276 and -0.892 | inactive |  | inactive |
| Nc1ccc(S(=O)(=O)Nc2ccccn2)cc1 |  |  |  | 0.875 (inactive) and 0.859 (inactive) | 1.07 and 2.95 | 9140 and 10900 | 10400 and 12600 | -0.349 (inactive) | 0.469 | inactive |  |  |
| Nc1nc(N)nc(-c2cc(Cl)ccc2Cl)n1 |  |  | inactive |  |  |  |  | -0.19 (inactive) and -0.868 (inactive) and 0.283 (inactive) | 0.166 and -0.512 and 0.352 | inactive | inactive |  |
| Cc1cccc(N(C)C(=S)Oc2ccc3ccccc3c2)c1 |  |  | inactive | 0.98 (inactive) and 0.897 (inactive) and 0.793 (inactive) | 1.24 and 1.29 and 1.54 | 8090 and 8100 and 9280 | 8260 and 9020 and 11700 | -0.305 (inactive) and 0.185 (inactive) | 0.765 and 0.376 | inactive |  |  |
| CN(C)CCC=C1c2ccccc2C=Cc2ccccc21 |  |  | inactive |  |  |  |  | -1.05 (inactive) and 0.34 (inactive) | -0.783 and 0.18 | inactive |  | inactive |

Source: PubChem BioAssay
